# Compound activity: PubChem BioAssay, National Center for Advancing Translational Sciences (NCATS)
# NPC1 promoter act: activators of NPC1 promoter | Potency, µM (highest dose often 9.22 µM), actives largely listed as activators | AID 485313 | 2.4% of 320,000 active | Huh7 NPC1 promoter luciferase reporter, 24 h; also: nearly all actives have a fitted effect of over 60% in size
#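 In 1536-well qHTS, Huh7 cells harboring an NPC1 promoter–luciferase construct received compound for 24 h; activation was quantified by luminescence following luciferase reagent addition.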
# ELG1 genotox: induces genotoxicity in HEK293T cells with luciferase-tagged ELG1. Potency, µM (highest dose often 46 µM), most hits filed as activators. 1.3% of 330,000 active. HEK293T ELG1-luciferase reporter, luminescence, 16 h. AID 504466; also: nearly all actives have a fitted effect of over 60% in size
#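 Step 1: seed 2,000 HEK293T ELG1-luciferase cells per well. Step 2: add compound or DMSO, incubate 16 hr at 37 °C. Step 3: ONE-Glo, 30 min at room temperature, read luminescence.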
# ELG1 repair inh: inhibitors of ELG1-dependent DNA repair in HEK293T cells | Potency, µM (highest dose often 46.1 µM), hits mostly inhibitors | AID 504467 | 2.3% of 330,000 active | HEK293T ELG1-luciferase reporter, luminescence, 16 h; DNA damage induced by 5-fluorouridine; also: nearly all actives have a fitted effect of over 55% in size
#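 In this reporter screen, reduction of luminescence relative to DMSO vehicle indicated activity. Compounds and 5-fluorouridine were added together to 2,000 cells per well, incubated for 16 hr at 37 °C, then developed with ONE-Glo.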
# FLuc modulator: inhibits or activates purified firefly luciferase, miR-21 counter-screen. P08659. purified FLuc, Km substrates, luminescence inhibition. Potency, µM (titrated, usually from 57.5 µM), usual class: inhibitors. 6.9% of 360,000 active; also: nearly all actives have a fitted effect of over 55% in size
# Target sequence (P08659 whole entry, looked up): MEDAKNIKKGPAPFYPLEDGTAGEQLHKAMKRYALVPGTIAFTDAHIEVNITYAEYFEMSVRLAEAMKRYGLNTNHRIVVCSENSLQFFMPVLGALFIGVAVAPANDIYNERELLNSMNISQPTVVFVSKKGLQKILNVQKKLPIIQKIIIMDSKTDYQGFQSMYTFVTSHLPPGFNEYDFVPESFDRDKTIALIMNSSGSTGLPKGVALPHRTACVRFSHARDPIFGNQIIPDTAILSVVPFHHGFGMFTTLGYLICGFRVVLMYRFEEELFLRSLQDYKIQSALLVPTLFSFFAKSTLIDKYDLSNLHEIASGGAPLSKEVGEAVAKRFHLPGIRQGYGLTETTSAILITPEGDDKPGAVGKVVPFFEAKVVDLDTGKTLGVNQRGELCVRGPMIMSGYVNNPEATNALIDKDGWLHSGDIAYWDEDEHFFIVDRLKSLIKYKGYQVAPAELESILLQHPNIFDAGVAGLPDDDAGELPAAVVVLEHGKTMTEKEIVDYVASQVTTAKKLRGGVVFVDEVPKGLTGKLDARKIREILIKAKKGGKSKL
#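 Biochemical qHTS of compounds, final roughly 60 µM downward over six points, against 10 nM purified firefly luciferase using Km concentrations of substrates (10 uM D-luciferin, 10 uM ATP) in Tris acetate pH 7.5 buffer; luminescence output.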
# SMN2 splice enh: increases expression of the SMN2 splice variant | HEK293 SMN2-luciferase splicing reporter, luminescence, 30-36 h | 2.8% of 210,000 active | Potency, µM (doses to about 46.1 µM), usual class: activators; also: nearly all actives have a fitted effect of over 55% in size
#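 HEK293 cells carry an SMN2 minigene-luciferase reporter in which exon 7 inclusion puts luciferase in frame. Cells were seeded at 2000 cells/well, attached for 10-12 hours, then exposed to compounds for 30-36 hours at 37C before ONE-Glo luminescence.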
# Rab9 promoter act: activates the Rab9 promoter; Potency, µM (titrated, usually from 9.22 µM), actives largely listed as activators; Huh7 Rab9 promoter-luciferase reporter, luminescence, 24 h; 2.8% of 320,000 active; AID 485297; also: nearly all actives have a fitted effect of over 60% in size
#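 Huh7 cells stably carrying a Rab9 promoter-luciferase reporter, 1500 cells per well in OP-MEM I with 10% FBS, treated with compound 24 hours at 37C. Luciferase activity read by luminescence after 10 minutes with Amplite reagent.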
# Hits are given with their value; i = inactive; ? = inconclusive; nt = no result shown; [ ] = another dose, or the depositor's remark. An excerpt weighted towards active compounds, which were near 9.4% of everything screened. Calls follow the shape of the dose curve; as a rule, active = well fitted curve in the direction sought with a large enough effect; inconclusive = small, poorly fitted or top-dose-only effect, or another doubt; inactive = no such curve, though single readings can be large; an effect the other way counts as inactive or inconclusive.
SMILES,NPC1 promoter act,ELG1 genotox,ELG1 repair inh,FLuc modulator,SMN2 splice enh,Rab9 promoter act
CCn1c(SCC(=O)Nc2ccccc2)nc2nc3c(cc2c1=O)COC(C)(C)C3,i,i,10µM,i,nt,i
CCN(CC)C(=O)N1c2ccccc2C=Cc2ccccc21,i,i,i,i,4µM,i
CC(C)c1ccc(/C=C/C(=O)n2nnc3ccccc32)cc1,nt,nt,nt,1.69µM,i,nt
Cc1cc(NC(=O)c2cccnc2Cl)ccc1NC(=O)c1cc2ccccc2o1,i,i,?,i,nt,i
COc1ccc([C@H]2CC(=O)C=C(c3cccc(Br)c3)C2)cc1OC,nt,i,18.3µM,nt,nt,nt
CC(=O)Oc1ccc(/C=N/NC(=S)Nc2ccccc2)cc1,3.16µM,9.2µM,?,?,11.2µM,3.98µM
CCOc1ccc(N(CC(=O)Nc2ccccc2CC)S(=O)(=O)c2c(C)noc2C)cc1,nt,nt,nt,i,i,nt
Cc1nn(-c2ccccc2)c2sc(C(=O)N3CCCCC3)cc12,nt,nt,nt,19µM,?,nt
CC(C)(C)n1ncc2c(=O)n(Cc3cccc(Cl)c3Cl)cnc21,nt,nt,nt,i,nt,nt
O=C(Nc1ccc(Oc2ccsc2C(=O)O)cc1)c1ccccc1F,i,i,i,17µM,nt,i
Cc1cc2c(cc1S(=O)(=O)Nc1cccc(Cl)c1C)OCCN2C,nt,nt,nt,i,nt,nt
CN1CCCN(S(=O)(=O)c2cccc(C(F)(F)F)c2)c2nc3ccccc3nc21,i,i,i,nt,nt,i
Cc1ccc(-c2cc(C(=O)Nc3ccc(S(=O)(=O)Nc4ncccn4)cc3)[nH]n2)c(O)c1C,i,i,i,4.8µM,nt,i
CC1CCCCN1C(=O)CSc1nnc(-c2cccs2)o1 (configuration not stated),3.55µM,?,?,21.3µM,nt,2.24µM
Cc1ccc(C)c(NC(=O)c2cnn(-c3ccccc3)c2C)c1,i,i,?,21µM,nt,?
CCOC(=O)c1c(S(=O)(=O)N2CCC(C(=O)N3CCN(c4ccc(F)cc4)CC3)CC2)c(C)n(C)c1C,nt,nt,nt,i,nt,nt
O=C(Nc1ccc2nc(-c3cccnc3)[nH]c2c1)c1ccco1,i,i,i,?,i,i
O=C1C2C3C=CC(C3)C2C(=O)N1c1ccc2c(c1)OCO2 (configuration not stated),i,i,i,i,nt,i
O=C(c1ccc(F)cc1)c1ccc(N2CCCC2)cc1,?,14µM,?,12µM,nt,?
CCc1ccc2occ(CC(=O)Nc3ccc(OC)c(Cl)c3)c2c1,nt,nt,nt,i,i,nt
Cc1cc(C)c(NC(=O)c2sc3nc(C)cc(C)c3c2NC(=O)c2ccccc2)c(C)c1,nt,nt,nt,i,i,nt
CC(=O)Nc1nonc1NC(=O)c1ccc(F)cc1,i,i,i,i,i,i
Cc1nnc(SCC(=O)Nc2nnc(-c3ccccc3)o2)s1,i,i,i,19µM,nt,i
Cc1ccc(NC(=O)c2onc(C)c2Cl)cc1,i,16µM,?,13µM,14µM,?
Cc1ccc(NC(=O)C2CCN(S(=O)(=O)c3cccc4nsnc34)CC2)cc1,nt,nt,nt,i,i,nt
SMILES,NPC1 promoter act,ELG1 genotox,ELG1 repair inh,FLuc modulator,SMN2 splice enh,Rab9 promoter act
COc1cccc(/C=C2\NC(=O)NC2=O)c1O,i,?,?,7.6µM,nt,i
CC(=O)Nc1cccc(Oc2ccc3c(c2)C(=O)N(CCC(=O)O)C3=O)c1,i,i,i,i[2.3 µM],i,i
CCOC(=O)[C@H]1[C@H]2COc3ccc(OC)cc3[C@@H]2N2C(=O)CN(CC3CCCO3)C(=O)[C@@]12C (some centres not stated),i,i,i,i,nt,i
COc1ccc(C(=O)c2ccc(N3CCN(C(=O)c4ccc(F)cc4)CC3)c(F)c2)cc1Br,i,i,21µM,i,i,i
Cc1cc(C)cc(NC(=O)c2cccc(C(=O)Nc3cc(C)cc(C)c3)c2)c1,nt,nt,nt,i,i,nt
CCCCOc1ccccc1C(=O)N(Cc1sccc1C)C1CCS(=O)(=O)C1 (configuration not stated),nt,nt,nt,i,i,nt
Cc1ccc(Cl)cc1N1CCN(CCCNc2ncnc3onc(-c4ccc(F)cc4)c23)CC1,nt,nt,nt,i,nt,nt
Cc1ccc(Cn2nnc3c(=O)[nH]c(C4CCCN(C(=O)Nc5ccc(F)cc5)C4)nc32)cc1 (configuration not stated),i,i,16µM,i,nt,i
